Measured values published in PubChem BioAssay (NCATS).
Inconclusive results are not listed. A call without a number means that no potency is given here. Unmarked numbers belong to inactive results. Active and inactive are the calls of the source. The call rests on the fitted dose curve; in most records, active means well fitted inhibition curve with a large enough effect; inconclusive means small, poorly fitted or top-dose-only effect; inactive means flat fitted curve, though single readings scatter.

Assays:
[1] = system: PAD; test: qHTS profiling for inhibitors of Plasmodium falciparum proliferation (AID 504749); further: potency means the concentration at half of the fitted maximal effect; settings: P. falciparum in erythrocytes, SYBR Green DNA, 72 h; series mostly up to 28.7 µM
In short: (§1)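 Three-day growth assay of blood-stage parasites in erythrocytes (0.3% parasitemia, 2.5% hematocrit) at 37 C, 5% CO2, quantified by SYBR Green DNA staining after overnight detergent lysis.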

[2] = system: PC15; test: as above; settings: P. falciparum in erythrocytes, SYBR Green DNA, 72 h; series mostly up to 28.7 µM
In short: as §1

[3] = system: PC49; test: as above; settings: P. falciparum in erythrocytes, SYBR Green DNA, 72 h; series mostly up to 28.7 µM
In short: as §1

[4] = system: SC27B; test: as above; settings: P. falciparum in erythrocytes, SYBR Green DNA, 72 h; series mostly up to 28.7 µM
In short: as §1

[5] = system: TAB109; test: as above; settings: P. falciparum in erythrocytes, SYBR Green DNA, 72 h; series mostly up to 28.7 µM
In short: as §1

[6] = system: TAB113; test: as above; settings: P. falciparum in erythrocytes, SYBR Green DNA, 72 h; series mostly up to 28.7 µM
In short: as §1

[7] = system: TAB165; test: as above; settings: P. falciparum in erythrocytes, SYBR Green DNA, 72 h; series mostly up to 28.7 µM
In short: as §1

[8] = system: W2; test: as above; settings: P. falciparum in erythrocytes, SYBR Green DNA, 72 h; series mostly up to 28.7 µM
In short: as §1

[9] = system: CRL-7250; test: Cytotoxic Profiling of Annotated Libraries Using Quantitative High-Throughput Screening (AID 1296008); settings: Five cell lines viability, CellTiter-Glo ATP luminescence, 48-72 h; max response: hits give low values
In short: (§2)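 Cytotoxicity was measured as CellTiter-Glo ATP luminescence, read after 10 min at room temperature. Compound treatment of the cells lasted 48 or 72 hr at 37 degrees Celsius in a qHTS format.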

[10] = system: HaCat; test: as above; settings: Five cell lines viability, CellTiter-Glo ATP luminescence, 48-72 h; max response: hits give low values
In short: as §2

[11] = system: KB-3-1; test: as above; settings: Five cell lines viability, CellTiter-Glo ATP luminescence, 48-72 h; max response: hits give low values
In short: as §2

[12] = system: NIH3T3; test: as above; settings: Five cell lines viability, CellTiter-Glo ATP luminescence, 48-72 h; max response: hits give low values
In short: as §2

[13] = system: MCC-13; test: qHTS assay to identify novel small-molecules to repurpose for Merkel cell carcinoma treatment (AID 1296009); settings: MCC and control cell lines, CellTiter-Glo viability, 72 h; series mostly up to 46 µM; further: potency means the concentration at half of the fitted maximal effect
In short: (§3)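 After compound transfer in DMSO, plates were kept 72 hr at 37 degree celsius. Luminescent ATP signal from CellTiter-Glo served as viability measure, normalized against DMSO and no-cell controls.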

[14] = system: MCC-26; test: as above; settings: MCC and control cell lines, CellTiter-Glo viability, 72 h; series mostly up to 46 µM
In short: as §3

[15] = system: MKL-1; test: as above; settings: MCC and control cell lines, CellTiter-Glo viability, 72 h; series mostly up to 46 µM
In short: as §3

[16] = system: PC26; test: qHTS profiling for inhibitors of Plasmodium falciparum proliferation (AID 504749); further: potency means the concentration at half of the fitted maximal effect; settings: P. falciparum in erythrocytes, SYBR Green DNA, 72 h; series mostly up to 28.7 µM
In short: as §1

[17] = system: HACAT; test: qHTS assay to identify novel small-molecules to repurpose for Merkel cell carcinoma treatment (AID 1296009); settings: MCC and control cell lines, CellTiter-Glo viability, 72 h; at 44.8 µM (top of the series) unless noted; further: potency means the concentration at half of the fitted maximal effect
In short: as §3
Further: nearly all actives have a fitted effect of over 60% in size.

SMILES	Potency [1]	Potency [2]	Potency [3]	Potency [4]	Potency [5]	Potency [6]	Potency [7]	Potency [8]	max response [9] [%]	max response [10] [%]	max response [11] [%]	max response [12] [%]	Potency [13]	Potency [14]	Potency [15]	Potency [16]	outcome [10]	outcome [17]	outcome [12]
C[C@]12C=CC(=O)C=C1CC[C@@H]1[C@@H]2CC[C@@]2(C)[C@H]1CC[C@]2(C)O	inactive	inactive	inactive	inactive	inactive	inactive	inactive	inactive	-25.8	-43.5	-13.2	-13.6	inactive	inactive	inactive				
OC(c1ccccc1)(c1ccccc1)C1CCNCC1	inactive			inactive	inactive	inactive	inactive	inactive	4.48	-12.8	-11.7	-1.52	inactive	inactive	inactive	inactive			
c1ccc2nc(N3CCNCC3)ccc2c1	inactive	inactive	inactive	inactive	inactive	inactive	inactive	inactive	-2.05	-23.1	-16.3	0.319	inactive	inactive	inactive	inactive			
C[C@H]1C(=O)O[C@@H]2CCN3CC=C(COC(=O)[C@](C)(O)[C@]1(C)O)[C@H]23	inactive	inactive	inactive	inactive		inactive	inactive	inactive	-23.7		-11.3	-4.3	inactive	inactive	inactive	inactive	inactive	inactive	
Cc1cccc(Cc2cnc[nH]2)c1C									-4.56	-10	-11.3	-2.68	inactive	inactive	inactive				
CCN(CC)CCOC(=O)C(C)(c1ccccc1)c1ccccc1								1.35 µM (active)	-0.0825		-6.01	1.33	inactive	inactive	inactive		inactive	inactive	
C=CCOC(Cn1ccnc1)c1ccc(Cl)cc1Cl (stereo not given)	8.91 µM (active)	8.91 µM (active)		10 µM (active)	7.94 µM (active)	8.91 µM (active)	3.16 µM (active)	4.26 µM (active)	-16.8		2.22	-13	inactive	inactive	inactive	7.57 µM (active)	inactive	inactive	
CC[C@H]1C[C@@H]2C[C@H]3c4[nH]c5ccc(OC)cc5c4CCN(C2)[C@@H]13									1.28	-4.77	-8.79	-11.9	inactive	inactive					
CC(C)[N+](C)(CCC(C(N)=O)(c1ccccc1)c1ccccc1)C(C)C	inactive	inactive	inactive	inactive	inactive	inactive	inactive		3.89		11.9		inactive	inactive		inactive	inactive	inactive	inactive
Oc1ccc2[nH]cc(CCCCN3CC=C(c4ccccc4)CC3)c2c1							11.2 µM (active)	5.36 µM (active)	4.19		7.3		inactive	inactive	8.41 µM (active)	13.5 µM (active)	inactive	inactive	
C#C[C@]1(O)C=C[C@H]2[C@@H]3CCC4=CC(=O)CC[C@@H]4[C@H]3CC[C@@]21CC									0.605		-9.68		inactive	inactive	inactive		inactive	inactive	
CC(C)=C[C@@H]1[C@@H](C(=O)OCc2coc(Cc3ccccc3)c2)C1(C)C									2.34		6.83	-1.15	inactive	inactive	inactive		inactive	inactive	
CCN(CC)C(C)C(=O)c1ccccc1 (stereo not given)	inactive	inactive	inactive	inactive	inactive		inactive	inactive	-0.537		-1.49	-1.81	inactive	inactive	inactive	inactive	inactive	inactive	
